Source: PubChem (National Center for Advancing Translational Sciences (NCATS))
GLS inhibitor: inhibitors of human glutaminase (GLS); GLS enzymatic activity, qHTS titration; Potency, µM (doses to about 45.5 µM), hits mostly inhibitors; 410,000 compounds, 0.21% hits
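Assay buffer: 45 mM KH2PO4 pH 8.2, 0.02% Tween-20. hKGA acts on L-glutamine (1 mM solution added); product glutamate is reported by an oxidase/peroxidase Amplex Red coupling, with fluorescence taken at baseline and 30 min.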
mIDH1 inhibitor: human IDH1 R132H inhibition; IDH1-R132H enzyme, NADPH consumption, diaphorase/resazurin fluorescence; 390,000 compounds, 0.093% hits; Potency, µM (top dose mostly 76.6 µM), hits mostly inhibitors; O75874; note: nearly all actives have a fitted effect of over 65% in size
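IDH1-R132H (0.5 ug/mL dispensed) in pH 7.5 Tris buffer was preincubated 30 min with compound, then given a substrate mix of 0.016 mM NADPH and 2 mM alpha-KG for 80 min at room temperature; remaining NADPH was read by diaphorase/resazurin fluorescence.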
Pin1 inhibitor: blocks the human prolyl isomerase Pin1; Q13526; Pin1 FP peptide displacement, HiFluor488, 10 min; Potency, µM (series often up to 115 µM), most hits filed as inhibitors; 390,000 compounds, 0.009% hits; AID 504891; active = well fitted inhibition curve with a large enough effect in the polarisation, with a control signal flat, not every such curve was filed as active; inconclusive = small, poorly fitted or top-dose-only effect, or effect the other way, or a change in a side signal; inactive = no such curve, though single readings can be large or run the other way; the % refers to the polarisation
Target sequence (Q13526 whole entry, looked up): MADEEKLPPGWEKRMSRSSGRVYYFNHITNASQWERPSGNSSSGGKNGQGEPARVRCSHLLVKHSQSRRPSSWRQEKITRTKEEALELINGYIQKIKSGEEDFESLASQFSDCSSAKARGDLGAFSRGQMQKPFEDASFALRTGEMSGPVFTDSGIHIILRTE
PGK inhibitor: blocks T. brucei phosphoglycerate kinase | Potency, µM (titrated, usually from 57.5 µM), usual class: inhibitors | PGK/GAPDH coupled, Kinase-Glo luminescence, 60 min | P07378 | AID 602233 | 380,000 compounds, 0.043% hits; note: nearly all actives have a fitted effect of over 60% in size
Target sequence (P07378 whole entry, looked up): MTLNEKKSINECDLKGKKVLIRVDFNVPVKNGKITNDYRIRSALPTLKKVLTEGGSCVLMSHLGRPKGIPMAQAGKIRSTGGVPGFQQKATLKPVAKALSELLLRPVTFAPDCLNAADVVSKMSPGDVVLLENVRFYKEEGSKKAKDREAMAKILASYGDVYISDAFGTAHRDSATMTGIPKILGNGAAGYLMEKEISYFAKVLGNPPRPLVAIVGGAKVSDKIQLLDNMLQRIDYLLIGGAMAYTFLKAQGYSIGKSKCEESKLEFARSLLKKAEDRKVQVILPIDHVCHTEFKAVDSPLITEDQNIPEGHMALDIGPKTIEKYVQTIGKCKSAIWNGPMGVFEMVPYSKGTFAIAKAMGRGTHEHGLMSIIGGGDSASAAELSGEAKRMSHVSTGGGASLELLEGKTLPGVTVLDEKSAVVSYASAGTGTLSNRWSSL
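Luminescent ATP detection (Kinase-Glo Plus) follows a 60-minute room-temperature incubation, with wells lacking PGK as controls. Buffer: 100 mM TEA (pH 7.6), 5 mM MgCl2, 0.01% Tween-20. Coupling enzyme GAPDH (100 nM final) supplies unstable 1,3-BPG in-well.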
Numbers stand for hits; i = inactive; ? = inconclusive; nt = no result given; ! = not active in a repeat. Only some compounds are listed: those with a hit (about 0.33% of all), similar ones and a draw of the others. Unless noted, calls come from the whole dose curve; as a rule, active = well fitted curve in the direction sought with a large enough effect; inconclusive = small, poorly fitted or top-dose-only effect, or another doubt; inactive = no such curve, though single readings can be large; an effect the other way counts as inactive or inconclusive.

SMILES	GLS inhibitor	mIDH1 inhibitor	Pin1 inhibitor	PGK inhibitor
C/C(=N\Nc1ccc(Cl)c(C(=O)O)c1)c1cccs1	?	i	?	i
O=C(O)c1ccccc1-c1c2cc(Br)c(=O)c(Br)c-2oc2c(Br)c(O)c(Br)cc12	i	nt	nt	nt
C#CCn1c(=O)n(-c2cccc(Cl)c2C)c(=O)c2c3c(sc21)CN(C(C)=O)CC3	i	i	i	i
Cc1cc(N2C(=O)C(O)=C(C(=O)c3ccco3)C2c2cccc(O)c2)no1 (stereo not given)	i	i	i	i
CCN(CC)c1ccc(C(=C2C=CC(=[N+](CC)CC)C=C2)c2ccccc2)cc1	6.31µM	i	i	i
CC(C)(C)c1cc(CCC(=O)NCCc2ccccn2)cc(C(C)(C)C)c1O	10µM	i	i	i
O=c1oc2c(O)c(O)cc3c(=O)oc4c(O)c(O)cc1c4c23	2.8µM!	i	?	0.89µM
CC1(C(=O)O)CCC2(C)CCC3(C)C(=CC(=O)[C@@H]4C5(C)CC[C@H](O[C@H]6O[C@H](C(=O)O)C(O)C(O)[C@H]6O[C@@H]6O[C@H](C(=O)O)C(O)C(O)C6O)C(C)(C)[C@@H]5CCC43C)[C@@H]2C1 (stereo not given in full)	14µM	nt	nt	nt
Cc1nc([N+](=O)[O-])c(Br)n1CC(=O)c1ccccc1	i	i	i	i
Clc1cccc(Cc2c(-c3ccco3)nc3ccc(Br)cn23)c1	11µM	nt	nt	nt
Cc1ccc(O)c(NC(=S)NC(=O)C(C)C)c1	20µM	i	i	i
CCn1cc(C(=O)NCc2ccco2)c(=O)c2cc(S(=O)(=O)N3CCCCCC3)ccc21	i	i	i	i
O=C1c2ccccc2C(=O)N1c1cc(=O)c2ccccc2[nH]1	nt	nt	i	nt
COc1ccc(C2Nc3ccccc3C(=O)N2Cc2ccco2)cc1COc1ccccc1 (stereo not given)	nt	nt	i	nt
O=S(=O)(c1ccc(Br)cc1)N1CCN(S(=O)(=O)c2ccc3c(c2)OCCO3)CC1	nt	nt	i	nt
COc1cc(CN2CCN(Cc3ccc(C)cc3)C(CCO)C2)cc(OC)c1O (stereo not given)	7.1µM	i	i	i
COC(=O)c1cc(NC(=O)CC2SC(=Nc3ccccc3)N(CCc3c[nH]c4ccccc34)C2=O)cc(C(=O)OC)c1 (stereo not given)	25µM	i	i	i
COc1ccc(C(=O)N(Cc2ccco2)Cc2ccco2)c(O)c1	nt	nt	i	nt
O=C(c1ccccc1O)N(Cc1cccs1)Cc1cccs1	nt	nt	i	nt
C=CC(=O)N1C/C(=C/c2ccc(F)cc2)C(=O)/C(=C\c2ccc(F)cc2)C1	10µM	i	?	10µM
NC(=O)C1CCN(c2nnc(-c3ccc(Br)cc3)s2)CC1	nt	nt	i	nt
ClC(Cl)(Cl)c1nc2ccccc2n2nncc12	11µM	i	i	i
O=C(O)c1ccc(-c2ccc(/C=C3\NC(=O)N(Cc4ccc(Cl)cc4)C3=O)o2)cc1Cl	i	i	nt	25µM
S=c1[nH]nc2n1CCCN2	11µM	i	i	i
O=C(N/N=C/c1cccc(F)c1)c1cc(-c2ccco2)nc2ccccc12	12.6µM	i	nt	?
SMILES	GLS inhibitor	mIDH1 inhibitor	Pin1 inhibitor	PGK inhibitor
OCC1(O)OC[C@@H](O)[C@H](O)[C@@H]1O (stereo not given in full)	i	nt	nt	nt
CSc1cc2c(s1)c1cnn(Cc3ccccc3F)c(=O)c1n2C	nt	nt	i	nt
CC(=O)c1cnc2c(-c3ccc(Cl)cc3)cnn2c1C	i	i	i	i
Cc1ccn2c(NC(C)(C)C)c(-c3cccs3)nc2c1	6.3µM	i	i	i
O=C(O)c1ccc(COc2ccc3c4c(c(=O)oc3c2)CCC4)o1	13µM	i	?	?
COc1cccc(CNc2ccc3[nH]c(=O)[nH]c3c2)c1OCc1ccccc1	15.8µM	i	i	i
CN1CCN(c2nn3c(=O)c4ccccc4nc3s2)CC1	nt	nt	i	nt
Cc1c([S+](=O)([O-])N2CCN([S+](=O)([O-])c3c(F)cccc3F)CC2)sc2ccc(Cl)cc12	nt	nt	i	nt
O=S(=O)(O)c1cc(O)c(N=Nc2ccc(O)cc2O)c2ccccc12	?	i	nt	25µM
CNc1cccc(S(=O)(=O)N2CCN(S(=O)(=O)c3ccc4c(c3)OCCO4)CC2)c1	nt	nt	i	nt
COc1ccccc1NC(=O)c1cc2c(CO)cnc(C)c2oc1=Nc1cccc(C(N)=O)c1	i	i	i	nt
Cc1ccc(NS(=O)(=O)c2cc3c(cc2N(C)C)NC(=O)CC3)cc1C	nt	nt	i	nt
O=C(O)C1Nc2ccc(Br)cc2C2C=CCC12 (stereo not given)	7.9µM	i	nt	32µM
O=C1CC(C(=O)N2CCN(c3ccccc3O)CC2)CN1Cc1ccccc1 (stereo not given)	5µM	i	i	i
O=C1CCC2=C1C1(CCCC1)N=C(Nc1nc3ccccc3o1)N2	nt	nt	i	nt
COc1cc(-c2ccc3ncnc(NCc4ccc(C)o4)c3c2)cc(OC)c1OC	nt	nt	i	nt
O=C1CCCC2=C1C1(CCCC1)N=C(Nc1nc3ccccc3n1Cc1ccccc1)N2	nt	nt	i	nt
CCOc1cc(/C=C(\C#N)C(=O)Nc2cccc(C(=O)O)c2)ccc1OCc1ccccc1Cl	i	33µM	?	i
O=C(COC(=O)/C=C/c1ccco1)Nc1ncc(C(F)(F)F)cc1Cl	i	i	?	13µM
CCCOCc1cc(CN2CCN(c3cccc(Cl)c3)CC2)c(O)c2ncccc12	i	i	i	i
Cc1ccc(N(C(=O)CCC(=O)Nc2cc(C)on2)C(C(=O)NC2CCCC2)c2cccs2)cc1 (stereo not given)	i	i	i	i
COc1ccc(NC(=O)c2cc3c(COC(C)=O)cnc(C)c3oc2=Nc2cccc(C(=O)O)c2)c(OC)c1	10µM	i	?	i
Cc1ccc(C2C(C(=O)c3ccco3)=C(O)C(=O)N2c2nnc(C)s2)cc1 (stereo not given)	i	i	?	i
Cc1sc2nc(C3CCCCC3)nc(SCC(=O)N3CC(=O)Nc4ccccc43)c2c1C	i	i	i	nt
CC1=NN(c2cccc(C(=O)O)c2)C(=O)/C1=C\C=C\c1ccco1	i	i	nt	4µM
SMILES	GLS inhibitor	mIDH1 inhibitor	Pin1 inhibitor	PGK inhibitor
C/C(CC(=O)Nc1ccc2ccccc2c1)=N\NC(=O)c1ccc(O)c(O)c1	6.3µM	i	?	i
O=S1(=O)N=C(Oc2ccccc2C(F)(F)F)c2ccccc21	nt	nt	i	nt
COC(=O)CCC(=O)OC1(C)C(=O)C2=COC(c3ccc(OC)cc3)=CC2=C(Br)C1=O (stereo not given)	?	i	?	16µM
CCN(CC(=O)Nc1c(F)cccc1F)C(=O)/C=C/c1ccc2ccccc2n1	10µM	i	nt	?
O=C(O)C1Nc2c(Cl)cc(Cl)cc2C2C=CCC12 (stereo not given)	7.9µM	i	?	25µM
CC(CCc1ccccc1)NC(=O)CN1CCN(Cc2ccccc2)C1=O (stereo not given)	i	i	i	i
COc1cc2c(C(F)(F)F)c(-c3ccsc3)oc(=O)c2cc1OC	i	i	i	i
CC1CCN(S(=O)(=O)c2ccc(NC(=O)C3CCCCC3C(=O)O)cc2)CC1 (stereo not given)	11µM	i	i	i
COc1ccc(N(CC(=O)Nc2ccc(Cl)cc2)S(=O)(=O)c2c(C)n[nH]c2C)cc1	i	i	i	i
CCn1c2ccccc2c2cc(/C=N/n3cn[nH]c3=S)ccc21	i	i	i	i
CC(=O)O[C@H]1C[C@@H]2CC[C@@H]3[C@H](CC[C@]4(C)[C@H](OC(C)=O)[C@@H](N5CC[N+](C)(C)CC5)C[C@@H]34)[C@@]2(C)C[C@@H]1N1CC[N+](C)(C)CC1	i	nt	nt	nt
O=[N+]([O-])c1ccc(Sc2cccc[n+]2[O-])c2nonc12	11µM	i	?	?
O=C(CSc1nc(-c2ccc(F)cc2)nc2c1Cc1ccccc1O2)Nc1ccc(C(=O)O)cc1	i	i	?	15.8µM
